Source: PubChem BioAssay AID589 (National Center for Advancing Translational Sciences (NCATS), 2007)
Values joined by “and” are separate entries in the source; they are usually repeats but may differ in a detail not shown here. Equal entries are not always repeated. Out of some 59,000 compounds screened, about 6,200 (11%) were called active. Another 9% or so got no clear call; they are omitted. Cut-off read from the data, not from the text of the source: active = max dye-equivalent concentration above about 10 nM; inconclusive = mostly about 1.1 nM to 9.6 nM; inactive = weaker than that. Only a selection was taken, and actives are over-represented in it overall.

Assay: qHTS Assay for Spectroscopic Profiling in 4-MU Spectral Region
Conditions: compound autofluorescence, 340/450 nm, 4-MU equivalents; hits give high values
Summary of the method: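 Compounds in 100 mM Tris, pH 8.0, sat 15 min at room temperature before fluorescence was read at 340 nm excitation/450 nm emission; a per-plate six-point 4-MU standard curve converted signals to dye-equivalent concentration at each compound concentration.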

SMILES | max dye-equivalent concentration
NC(=O)C1CCN(C(=O)c2ccc(C(F)(F)F)cc2)CC1 | inactive
O=C(Nc1ccc(NC(=O)c2cccs2)cn1)c1ccco1 | inactive
N#Cc1c(NC(=O)CSc2nc3ccccc3c(=O)n2Cc2ccco2)sc2c1CCCC2 | inactive
CCSc1nc(C)nc2c1oc1ccccc12 | inactive
Cc1ccc(C(CC(=O)O)Nc2nc(N3CCCCC3)nc(N3CCCCC3)n2)cc1 (configuration not stated) | inactive
C=CCn1c(SCc2nnc(-c3ccccc3)o2)nnc1C(O)c1ccccc1 (configuration not stated) | inactive
O=C(O)CSCNC(=O)CC12CC3CC(CC(C3)C1)C2 | inactive
O=C(O)c1ccc(C(=O)c2ccccc2C(=O)O)cc1C(=O)O | inactive
CCC1(C)Cc2c(sc3nc4n(c(=O)c23)CCCS4)CO1 (configuration not stated) | 4.7e-08 M (active)
CCn1c(COc2ccc(OC)cc2)nnc1SCC(=O)Nc1cc(OC)ccc1OC | inactive
CCn1cc(C(=O)NCc2ccc3c(c2)OCO3)c2cc(OC)c(OC)cc2c1=O | inactive
COc1ccc(OC)c(S(=O)(=O)Nc2ccccc2F)c1 | 6.6e-08 M (active)
Cc1cccc2cc(CN(Cc3cccs3)C(c3nnnn3C3CCCC3)C(C)C)c(=O)[nH]c12 (configuration not stated) | inactive
CCOC(=O)N1CCN(CC(=O)c2ccc3c(c2)CCN3)CC1 | 1.2e-08 M (active)
CCc1c(C)c2c(C)[nH]nc2oc1=O | inactive
CC(=NCC1CCCO1)c1c(O)[nH]c(=O)[nH]c1=O (configuration not stated) | inactive
COc1ccccc1CNC(=O)C1CCN(c2nc3ccccc3o2)CC1 | inactive
CS(=O)(=O)N1CCCC(C(=O)N2CCOCC2)C1 (configuration not stated) | inactive
O=C(Nc1ncc2c(n1)CC(c1ccco1)CC2=O)c1ccc(Cl)cc1 (configuration not stated) | inactive
CCOc1ccc(NC(=O)Nc2ccc(N(C)C(C)=O)cc2)cc1 | inactive
O=C1c2ccccc2C(=O)N1c1ccccc1S(=O)C(F)(F)F (configuration not stated) | inactive
CCOC(=O)c1cc2occc2n1CC(=O)NC1CCC(C)CC1 (configuration not stated) | inactive
COc1ccc(CCn2c(NCCCN3CCOCC3)nc3c2c(=O)[nH]c(=O)n3C)cc1 | inactive
CC1CCc2c(sc3c2C2=NS(=O)(=O)CCN2C=N3)C1 (configuration not stated) | 2.6e-08 M (active)
COc1ncc2nc(-c3ccc(Cl)cc3)c(=O)n(C)c2n1 | 2.7e-08 M (active)
COc1ccccc1CNC(=O)CCCn1c(=O)c2ccccc2n(CC(=O)NC2CCCC2)c1=O | inactive

SMILES | max dye-equivalent concentration
CS(=O)(=O)N1CCC2(CC1)CN(Cc1cc(C(F)(F)F)cc(C(F)(F)F)c1)C2 | inactive
COC(=O)c1ccc(NC(=O)C(C)N2C(=O)c3ccccc3C2=O)cc1 (configuration not stated) | inactive
COc1ccc(CC(=O)Nc2ccc(-c3nnc(-c4ccc(C)cc4)o3)cc2)cc1 | inactive
O=S(=O)(c1cccs1)N1CCN(Cc2ccccc2)CC1 | inactive
N#CC1=C(N)C(C#N)(C#N)[C@H](c2ccsc2)[C@H]2COCC=C12 | 1.3e-08 M (active)
CCOc1ccc(Nc2oc(Cc3ccccc3)nc2C#N)cc1 | inactive
COc1ccc(-n2c(C)nc3c(cnn3-c3ccccc3)c2=O)cc1 | inactive
COc1cccc(Oc2ccc(N)cc2)c1 | inactive
O=c1c(-c2ccc(F)cc2)nc2cnc(N3CCOCC3)nc2n1-c1ccccc1 | 2.3e-08 M (active)
Cc1ccc(C(=O)Nc2ccccc2C(=O)NC2CCCCC2)cc1S(=O)(=O)N1CCOCC1 | inactive
COc1ccc(Oc2ncc3nc(C)c(=O)n(-c4ccccc4)c3n2)cc1 | inactive
COc1ccc(C(c2nnnn2Cc2cccs2)N2CCN(c3ccccc3)CC2)cc1OC (configuration not stated) | inactive
C/C(Cl)=C\Cn1c(Nc2cccc(C)c2)nc2c1c(=O)n(C)c(=O)n2C | inactive
CC1CCCCN1CC(=O)NCc1ccc2c(c1)OCO2 (configuration not stated) | 5.1e-08 M (active)
CCOc1cc(CO)ccc1OCC(=O)N1CCCCC1 | inactive
O=C(NC(=O)c1ccc(Cl)c(Cl)c1)OC1CCS(=O)(=O)C1 (configuration not stated) | inactive
O=C(Nc1c2c(nn1-c1ccc(F)cc1)CS(=O)C2)C12CC3CC(CC(C3)C1)C2 (configuration not stated) | inactive
Cc1nnc(SCC(=O)NCc2cccs2)[nH]c1=O | inactive
O=C(COc1ccc2oc3c(c2c1)CCCC3)Nc1ccccn1 | inactive
COC(=O)CN(c1cccc(C(C)=O)c1)S(C)(=O)=O | inactive
COc1ccc(CNc2ncncc2-c2ccccc2OC)c(OC)c1 | inactive
COc1ccc2oc(C)c(NC(C)=O)c2c1 | inactive
CC(C)N(C(=O)COC(=O)c1ccccc1C(=O)N1CCN(c2ccc(F)cc2)CC1)C(C)C | inactive
CCN(CC)CCCN1C(=O)C(=O)/C(=C(/O)c2c(C)nc3ccccn23)C1c1ccc(C)o1 (configuration not stated) | inactive
C[C@@H]1C[C@H]2[C@@H]3C[C@H](F)C4=CC(=O)C=C[C@@]4(C)[C@]3(F)[C@H](O)C[C@]2(C)[C@@]1(O)C(=O)CO | inactive
Cn1c(C(=O)NCCN2CCc3ccccc3C2)cc2c(=O)[nH]c3ccccc3c21 | inactive

SMILES | max dye-equivalent concentration
CCOC(=O)N1CCN(C(=O)c2ccc3nc4cc(Cl)ccc4c(=O)n3c2)CC1 | 1.3e-06 M (active)
CCc1nc2ccccc2n(CCOCCOCCn2c(=O)c(CC)nc3ccccc32)c1=O | 3.4e-08 M (active)
CC1CCCC(NC(=O)CSc2nccn2C)C1C (configuration not stated) | inactive
COc1ccccc1Nc1ncnc2c1oc1ccccc12 | 7.3e-08 M (active)
COCCCn1c(CCC(=O)O)ccc1-c1ccc(F)cc1 | 1.6e-06 M (active)
CC(Sc1sc(=S)sc1SC(C)C(=O)O)C(=O)O (configuration not stated) | inactive
CCCS(=O)(=O)N1CCC(C(=O)NCCc2ccc(OC)c(OC)c2)CC1 | inactive
CSCCC(NS(=O)(=O)/C=C/c1ccccc1)C(=O)N1CCC(C)CC1 (configuration not stated) | inactive
CC[C@]1(O)C[C@@H]2CN(CCc3c([nH]c4ccccc34)[C@@](C(=O)OC)(c3cc4c(cc3OC)N(C)[C@H]3[C@@](O)(C(=O)OC)[C@H](OC(C)=O)[C@]5(CC)C=CCN6CC[C@]43[C@@H]65)C2)C1 | 4.7e-08 M (active)
COCCn1c(=O)[nH]c2cc(C(=O)NCc3cccnc3)ccc2c1=O | 4.1e-08 M (active)
O=C(O)[C@H](CCc1ccccn1)c1ccccc1 | inactive
Cc1cc(C)n(C(=O)c2ccc(S(=O)(=O)N3CCCC3)cc2)n1 | inactive
CCOc1nc(OCC)nc(-n2cc(-c3ccccc3)nn2)n1 | inactive
COC(=O)c1ccc(CSc2nncn2C)cc1 | inactive
COc1c(C)c2c(c(O)c1C/C=C(\C)CCC(=O)O)C(=O)OC2 | 7e-08 M (active) and 1.5e-08 M (active)
CCOc1ccc(N=C2SC(C(=O)O)CC(=O)N2C)cc1 (configuration not stated) | inactive
COc1ccccc1CN1CC2(CCN(S(=O)(=O)c3ccccc3)CC2)C1 | inactive
Cc1ccc(/C(=C/CN2CCCC2)c2ccccn2)cc1 | inactive
Cn1c(=O)[nH]c(=O)c2c1nc(Br)n2CCCCSc1nc2ccccc2o1 | inactive
COc1ccc(-c2nc(SCC(=O)N3CCOCC3)n[nH]2)cc1 | inactive
CC(=O)c1cc(C#N)c(SCC(=O)C(C)(C)C)nc1C | inactive
O=C1CC2(CCCCC2)Oc2ccc(OCC(=O)N3CCOCC3)cc21 | 1.2e-06 M (active)
CCn1c(CSc2nncn2-c2ccc(OC)cc2)nc2cc(S(=O)(=O)N(C)C)ccc21 | inactive
CCOC(=O)CCc1c(C)c2ccc(OCc3nn[nH]n3)c(C)c2oc1=O | 2.4e-08 M (active)
CC(C)(C)c1cc(CN2CCN(CCC#N)CC2)cc(C(C)(C)C)c1O | inactive
CCCOc1ccc(/C(O)=C2/C(=O)C(=O)N(CCN(C)C)C2c2ccc(OC)c(OC)c2)cc1 (configuration not stated) | inactive

SMILES | max dye-equivalent concentration
COc1ccc(OC)c(C2N(c3ccccn3)C(=O)C3CCCN32)c1 (configuration not stated) | inactive
O=C1CSC(=O)N1CCOCCN1C(=O)CSC1=O | inactive
O=C(CSc1nc(-c2ccco2)cc(C(F)(F)F)n1)NCc1cccs1 | inactive
N#Cc1ccc(CSc2nnc(-c3ccccn3)n2-c2ccc(Cl)cc2)cc1 | inactive
CCNc1nc(SCCOc2ccccc2)nc(N(C)C)n1 | inactive
CCOC(=O)CCc1c(C)c(C#N)c2[nH]c3ccccc3n2c1=O | 5.3e-06 M (active)
O=C(CSc1nnc(-c2ccoc2)o1)N1CCOCC1 | inactive
CCOC(=O)c1cc(-c2nnc(-c3cc(OC)c(OC)c(OC)c3)o2)c(C)nc1C | 2.4e-08 M (active)
CCCc1nnc(NC(=O)c2cc(OC)cc(OC)c2)s1 | inactive
O=C(CSc1nnc(-c2ccco2)n1Cc1ccccc1)NC(=O)NCc1ccco1 | inactive
O=C(Nc1cccc(F)c1)N1CCC2(CC1)CCN(S(=O)(=O)c1ccccc1)CC2 | inactive
COCCCN1C(=O)C(=O)/C(=C(/O)c2ccc3c(c2)CC(C)O3)C1c1cccnc1 (configuration not stated) | inactive
O=C(Nc1ccccc1F)C1C2C=CC3(O2)C1C(=O)N(c1cccnc1)C3C(=O)NC1CCCCC1 (configuration not stated) | inactive
Cc1cc(NC(=O)CCC(=O)N(c2cccc(F)c2)C(C(=O)NC2CCCC2)c2ccncc2)no1 (configuration not stated) | inactive
Cc1ccc(NC(=O)c2nc[nH]c2C(=O)N2CCCCC2)c(C(=O)c2ccccc2)c1 | inactive
COc1ccc(-c2nnc(SCC(=O)c3ccco3)n2-c2ccccc2)cc1 | inactive
COc1cccc(Cn2c(=O)c(C)nc3cnc(Oc4ccccc4)nc32)c1 | inactive
CN1CCN(c2ncc3nc(-c4ccc(Cl)cc4)c(=O)n(-c4ccccc4)c3n2)CC1 | 5.2e-08 M (active)
c1ccc2c(NCC3CCCO3)nc(-c3ccncc3)nc2c1 (configuration not stated) | inactive
CCOc1ccc(NC(=O)N(CCC(C)C)C(C)c2ccco2)cc1 (configuration not stated) | inactive
O=C(Nc1nn(Cc2ccccc2F)cc1Br)c1cccs1 | inactive
CCOc1ccc(-c2cn(S(=O)(=O)c3cccc4nsnc34)nc2N)cc1 | inactive
O=C(CNC(=O)c1ccc(Cl)cc1Cl)NCC(=O)Nc1ccccc1N1CCOCC1 | inactive
COc1ccc(OC)c(CNC(=O)C2CCCN(c3nc4ccccc4o3)C2)c1 (configuration not stated) | inactive
